PubChem BioAssay (NCATS)
Results filed as inconclusive are left out. Active and inactive are the calls of the source. Calls come from the whole dose curve; as a rule, active = well fitted curve in the direction sought with a large enough effect; inconclusive = small, poorly fitted or top-dose-only effect, or another doubt; inactive = no such curve, though single readings can be large; an effect the other way counts as inactive or inconclusive. *1 amine or outer side, *2 acyl side, *3 side chain or, on linkers, in order; H or OH if unused. Where a SMILES comes first, the peptide text is derived from it. Bridges are numbered along the chain shown (N, C = ends). X6 = O=C(CCC[*:2])[*:1]

Legend:
KB-3-1 = assay: Cytotoxic Profiling of Annotated Libraries Using Quantitative High-Throughput Screening (AID 1296008); settings: Five cell lines viability, CellTiter-Glo ATP luminescence, 48-72 h; max response: active compounds read low; note: nearly all actives have a fitted effect of over 60% in size; for max response: % is set by controls: 0 for no effect and ±100 for the full control effect
How it was run: (§1)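 Compounds were pin-transferred onto cells and incubated 48 or 72 hr at 37 degree Celsius, 95% humidity. CellTiter-Glo was added, plates sat 10 min at room temperature, then ATP-coupled luminescence was imaged as the viability read-out.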

NIH3T3 [1] = assay: as above; settings: Five cell lines viability, CellTiter-Glo ATP luminescence, 48-72 h; max response: active compounds read low
How it was run: as §1

HEK293T [2] = assay: qHTS assay to identify novel small-molecules to repurpose for Merkel cell carcinoma treatment (AID 1296009); settings: MCC and control cell lines, CellTiter-Glo viability, 72 h; series mostly up to 44.8 µM; note: nearly all actives have a fitted effect of over 60% in size
How it was run: (§2)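 Cells exposed to NPC (8-point) and MIPE (11-point) compound dilutions for 72 hr at 37 degree celsius; viability read by CellTiter-Glo luminescence, normalized to no-cell and DMSO in-plate controls.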

NIH3T3 [3] = assay: as above; settings: MCC and control cell lines, CellTiter-Glo viability, 72 h; at 44.8 µM (top of the series) unless noted
How it was run: as §2

C33A = assay: Primary qHTS to identify gynecologic anti-cancer compounds using libraries of approved drugs and bioactive compounds (AID 1345084); settings: Gynecologic cancer cell panel viability, ATPlite luminescence, 48 h; series mostly up to 57.5 µM; note: % is set by controls: 0 for no effect and ±100 for the full control effect; nearly all actives have a fitted effect of over 55% in size
How it was run: (§3)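 ATP-based viability (ATPlite), 1,000 cells/well, 16 h pre-incubation, 48 h compound at 37 C, 5% CO2, 15 min RT before read.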

CASKI = assay: as above; settings: Gynecologic cancer cell panel viability, ATPlite luminescence, 48 h; series mostly up to 57.5 µM
How it was run: as §3

Es-2 = assay: as above; settings: Gynecologic cancer cell panel viability, ATPlite luminescence, 48 h; series mostly up to 57.5 µM
How it was run: as §3

HeLa = assay: as above; settings: Gynecologic cancer cell panel viability, ATPlite luminescence, 48 h; series mostly up to 57.5 µM
How it was run: as §3

Hek293T [4] = assay: as above; settings: Gynecologic cancer cell panel viability, ATPlite luminescence, 48 h, control line for the selectivity index; series mostly up to 57.5 µM
How it was run: as §3

JEG-3 = assay: as above; settings: Gynecologic cancer cell panel viability, ATPlite luminescence, 48 h; series mostly up to 57.5 µM
How it was run: as §3

OV90 = assay: as above; settings: Gynecologic cancer cell panel viability, ATPlite luminescence, 48 h; series mostly up to 57.5 µM
How it was run: as §3

PA-1 = assay: as above; settings: Gynecologic cancer cell panel viability, ATPlite luminescence, 48 h; series mostly up to 57.5 µM
How it was run: as §3

CAOV3 = assay: as above; settings: Gynecologic cancer cell panel viability, ATPlite luminescence, 48 h; series mostly up to 57.5 µM
How it was run: as §3

Cc1cc(C)c(S(=O)(=O)N(Cc2ccc(-c3cccc(S(C)(=O)=O)c3)cc2)Cc2ccc(C(F)(F)F)o2)c(C)c1
inactive: max response (KB-3-1) -6.43% | outcome (NIH3T3 [1]) | Potency (HEK293T [2]) | outcome (NIH3T3 [3]) | Potency (C33A) | Potency (CASKI) | Potency (Es-2) | Potency (HeLa) | Potency (Hek293T [4]) | Potency (JEG-3) | Potency (OV90) | Potency (PA-1)

CC1CCC(=O)CC(O)C(O)CC(=O)O1 (stereo unspecified)
inactive: max response (KB-3-1) 5.19% | outcome (NIH3T3 [1]) | Potency (HEK293T [2]) | outcome (NIH3T3 [3]) | Potency (C33A) | Potency (CAOV3) | Potency (CASKI) | Potency (Es-2) | Potency (HeLa) | Potency (Hek293T [4]) | Potency (JEG-3) | Potency (OV90) | Potency (PA-1)

CC[C@H](C)[C@@H]1NC(=O)[C@H](Cc2ccc(OC)cc2)NC(=O)CCCSC[C@@H](C(=O)N2CCC[C@H]2C(=O)N[C@@H](CC(C)C)C(=O)NCC(N)=O)NC(=O)[C@H](CC(N)=O)NC(=O)[C@H](CCC(N)=O)NC1=O (Y(Me)IQNCPLG-NH2; linker N-5 via X6)
inactive: outcome (KB-3-1) | outcome (NIH3T3 [1]) | Potency (HEK293T [2]) | outcome (NIH3T3 [3]) | Potency (C33A) | Potency (CAOV3) | Potency (CASKI) | Potency (Es-2) | Potency (HeLa) | Potency (Hek293T [4]) | Potency (JEG-3) | Potency (OV90) | Potency (PA-1)

C=CCc1ccc(O[C@@H]2O[C@H](CO[C@@H]3O[C@@H](C)[C@H](O)[C@@H](O)[C@H]3O)[C@@H](O)[C@H](O)[C@H]2O)cc1
inactive: max response (KB-3-1) 2.9% | outcome (NIH3T3 [1]) | Potency (HEK293T [2]) | outcome (NIH3T3 [3]) inactive [at 17.4 µM] | Potency (C33A) | Potency (CAOV3) | Potency (CASKI) | Potency (Es-2) | Potency (HeLa) | Potency (Hek293T [4]) | Potency (JEG-3) | Potency (OV90) | Potency (PA-1)

CC(C)(C)NCC(O)COc1cccc2c1CCCC2=O (stereo unspecified)
inactive: outcome (KB-3-1) | outcome (NIH3T3 [1]) | Potency (HEK293T [2]) | outcome (NIH3T3 [3]) | Potency (C33A) | Potency (CAOV3) | Potency (CASKI) | Potency (Es-2) | Potency (HeLa) | Potency (Hek293T [4]) | Potency (JEG-3) | Potency (OV90) | Potency (PA-1)

C/C(=C\CCC(C(=O)O)C1CCC2(C)C3=C(CCC12C)C1(C)CCC(=O)C(C)(C)C1CC3)C(=O)O (stereo unspecified)
inactive: outcome (KB-3-1) | outcome (NIH3T3 [1]) | Potency (HEK293T [2]) | outcome (NIH3T3 [3]) inactive [at 17.4 µM] | Potency (C33A) | Potency (CAOV3) | Potency (CASKI) | Potency (Es-2) | Potency (HeLa) | Potency (Hek293T [4]) | Potency (JEG-3) | Potency (OV90) | Potency (PA-1)

COC1=CC(=O)O[C@@H](/C=C/c2ccccc2)[C@@H]1O
inactive: outcome (KB-3-1) | outcome (NIH3T3 [1]) | Potency (HEK293T [2]) | outcome (NIH3T3 [3]) | Potency (C33A) | Potency (CASKI) | Potency (Es-2) | Potency (HeLa) | Potency (Hek293T [4]) | Potency (JEG-3) | Potency (OV90) | Potency (PA-1)

CC(C)(C)NCc1cc(Nc2ccnc3cc(Cl)ccc23)c2c(c1O)CCCC2
inactive: max response (KB-3-1) 7.98% | outcome (NIH3T3 [1]) | outcome (HEK293T [2]) inactive [at 0.588 µM] | outcome (NIH3T3 [3]) inactive [at 0.588 µM] | activity change, negative = cytotoxicity (C33A) 15.8% [at 0.462 µM] | activity change, negative = cytotoxicity (CASKI) 10.8% [at 0.462 µM] | activity change, negative = cytotoxicity (Es-2) 6.55% [at 0.462 µM] | activity change, negative = cytotoxicity (HeLa) 9.09% [at 0.462 µM] | activity change, negative = cytotoxicity (Hek293T [4]) -0.834% [at 0.462 µM] | activity change, negative = cytotoxicity (JEG-3) 2.67% [at 0.462 µM] | activity change, negative = cytotoxicity (OV90) 12.6% [at 0.462 µM] | activity change, negative = cytotoxicity (PA-1) 0.938% [at 0.462 µM]

CC(C)(O)C1CC=C(C(=O)OCC2OC(Oc3c(O)cc(C(=O)O)cc3O)C(O)C(O)C2O)CC1 (stereo unspecified)
inactive: outcome (KB-3-1) | outcome (NIH3T3 [1]) | Potency (HEK293T [2]) | outcome (NIH3T3 [3]) inactive [at 17.4 µM] | Potency (C33A) | Potency (CAOV3) | Potency (CASKI) | Potency (Es-2) | Potency (HeLa) | Potency (Hek293T [4]) | Potency (JEG-3) | Potency (OV90) | Potency (PA-1)

COC(=O)[C@@H]1C2CC3c4[nH]c5ccccc5c4CCN3CC2CC[C@@H]1O (stereo partly specified)
inactive: max response (KB-3-1) 6.91% | outcome (NIH3T3 [1]) | Potency (HEK293T [2]) | outcome (NIH3T3 [3]) | Potency (C33A) | Potency (CAOV3) | Potency (CASKI) | Potency (Es-2) | Potency (HeLa) | Potency (Hek293T [4]) | Potency (JEG-3) | Potency (OV90) | Potency (PA-1)

COC12CC3C(C(C)C1=CC(=O)O2)C(O)C(OC(C)=O)C1C(C)(C)C(OC(C)=O)CCC31C (stereo unspecified)
inactive: outcome (KB-3-1) | outcome (NIH3T3 [1]) | Potency (HEK293T [2]) | outcome (NIH3T3 [3]) inactive [at 17.4 µM] | Potency (C33A) | Potency (CAOV3) | Potency (CASKI) | Potency (Es-2) | Potency (HeLa) | Potency (Hek293T [4]) | Potency (JEG-3) | Potency (OV90) | Potency (PA-1)

COc1cc(/C=C/C(=O)OC(C)(C)C(OC2OC(CO)C(O)C(O)C2O)C(=O)OCc2ccc(OC3OC(CO)C(O)C(O)C3O)cc2)ccc1O (stereo unspecified)
inactive: max response (KB-3-1) 5.7% | outcome (NIH3T3 [1]) | Potency (HEK293T [2]) | outcome (NIH3T3 [3]) inactive [at 17.4 µM] | Potency (C33A) | Potency (CAOV3) | Potency (CASKI) | Potency (Es-2) | Potency (HeLa) | Potency (Hek293T [4]) | Potency (JEG-3) | Potency (OV90) | Potency (PA-1)

CCC(=O)N[C@@H]1Cc2ccccc2[C@H](c2ccccc2)C1
inactive: outcome (KB-3-1) | outcome (NIH3T3 [1]) | Potency (HEK293T [2]) | outcome (NIH3T3 [3]) | Potency (C33A) | Potency (CAOV3) | Potency (CASKI) | Potency (Es-2) | Potency (HeLa) | Potency (Hek293T [4]) | Potency (JEG-3) | Potency (OV90) | Potency (PA-1)
